Screens: PubChem BioAssay, Broad Institute
Most compounds without a hit are left out; they make up all but 2.5% or so of the library.
Casp6 inh: human caspase-6 inhibitors, primary screen, biochemical, VEID-R110 fluorescence, single point, set 2 | 350,000 compounds, 0.53% hits | purified caspase-6, Z-VEID-R110 cleavage fluorescence | P55212 | inhibition, % at 12.5 µM;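 active = mean inhibition across replicates at least about 35%, with every replicate also reaching that limit, limit read from the data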;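 note: 0% = median of neutral control wells and 100% = no fluorescence left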
RAD52 inh: RAD52 DNA annealing inhibitors, primary screen, biochemical, FRET, single point, set 2. DNA repair protein RAD52 homolog (Homo sapiens), P43351. recombinant RAD52 DNA annealing, FRET fluorescence. inhibition, % at 18.7 µM. 360,000 compounds, 0.46% hits. AID 651710, 2012;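 active = every replicate showing at least 50% inhibition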
NSD2 HMT inh: NSD2 histone methyltransferase inhibitors, primary screen, biochemical, AlphaScreen, single concentration, set 2; NSD2 peptide methylation, 120 min; inhibition, % at 12.5 µM; 310,000 compounds, 0.54% hits; in the data active = inhibition above about 50%
Ecoli rRNA inh: reduced GFP signal of wild-type E. coli, primary screen, bacterial rRNA inhibitor project, GFP/RFP fluorescence, OD600, single point. 350,000 compounds, 1.6% hits. GFP signal change (wild-type ribosome), % (concentration not given with the values). E. coli WT GFP vs humanized-ribosome RFP mutants, 24 h; active compounds read low; DMSO median 0, no signal -100;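 active = significant combined selectivity score with lowered wild-type GFP, culture density cut under 30%, mutant RFP and density less affected; inactive = any of these conditions unmet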
MLL AF4-AF9 inh: inhibitors of AF4 peptide binding to AF9, primary screen, biochemical, AlphaScreen, biotin-AF4 peptide, FLAG-AF9, single point. inhibition, % at 10 µM. 350,000 compounds, 0.47% hits. AID 651704, 2012;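 active = every replicate reaching a set inhibition limit, whatever the replicate mean, cut at about 25% in these data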;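 note: 0% = plate neutral control median and 100% = total signal loss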
Target sequence (P42568 whole entry, looked up): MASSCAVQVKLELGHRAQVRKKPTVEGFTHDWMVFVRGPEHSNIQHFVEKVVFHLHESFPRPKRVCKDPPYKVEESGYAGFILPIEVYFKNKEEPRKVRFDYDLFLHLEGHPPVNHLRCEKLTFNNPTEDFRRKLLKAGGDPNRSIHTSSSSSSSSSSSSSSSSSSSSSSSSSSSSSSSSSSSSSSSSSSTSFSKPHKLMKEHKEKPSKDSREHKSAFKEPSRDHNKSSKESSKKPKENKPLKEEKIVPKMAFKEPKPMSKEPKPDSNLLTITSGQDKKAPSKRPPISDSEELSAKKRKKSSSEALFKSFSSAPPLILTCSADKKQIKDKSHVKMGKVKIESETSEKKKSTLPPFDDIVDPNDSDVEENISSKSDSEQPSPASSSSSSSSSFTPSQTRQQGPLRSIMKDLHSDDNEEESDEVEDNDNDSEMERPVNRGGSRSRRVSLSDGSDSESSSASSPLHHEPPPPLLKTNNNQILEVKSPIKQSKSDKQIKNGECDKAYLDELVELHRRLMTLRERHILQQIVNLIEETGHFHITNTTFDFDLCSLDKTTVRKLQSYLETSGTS
Starred values were filed as active, the others as inactive; ! = not confirmed by another sample.

`CC(C)OC(=O)c1ccc(NCc2cc(O)ccc2O)cc1` gave Casp6 inh -3.9, RAD52 inh 0.3, NSD2 HMT inh 3.9, Ecoli rRNA inh -27.6 and MLL AF4-AF9 inh 8.4.
Nc1ccc(Cc2ccc(N)c(C(=O)O)c2)cc1C(=O)O was read as Casp6 inh 43.7*, RAD52 inh -20.2, NSD2 HMT inh 8.4, Ecoli rRNA inh 15.0 and MLL AF4-AF9 inh -10.2.
For CCN(CC)S(=O)(=O)c1cc(NC(=O)Cn2ncc(Cl)c(Cl)c2=O)ccc1C the results were Casp6 inh 2.0, RAD52 inh -24.0, NSD2 HMT inh 6.5, Ecoli rRNA inh -26.4* and MLL AF4-AF9 inh -7.7.
`COc1ccc(CN(C)C[C@H]2Oc3c(NC(=O)Nc4c(C)noc4C)cccc3C(=O)N([C@H](C)CO)C[C@H]2C)cc1` gave Casp6 inh 0.6, RAD52 inh 5.5, Ecoli rRNA inh 4.3 and MLL AF4-AF9 inh -2.0.
For CCN(CC(=O)NCc1cccs1)CC(=O)Nc1c(Cl)ccc(C)c1Cl the results were Casp6 inh 2.8, RAD52 inh -11.2, NSD2 HMT inh -0.3, Ecoli rRNA inh -0.6 and MLL AF4-AF9 inh -0.9.
Screening COc1cc(Br)cc(CN2CCN(C/C=C/c3ccccc3)CC2)c1O returned Casp6 inh 38.4*, RAD52 inh 2.6, NSD2 HMT inh -1.5, Ecoli rRNA inh -33.6* and MLL AF4-AF9 inh 8.5.
For Cc1sc2ncn(CC(=O)Nc3cccc(S(N)(=O)=O)c3)c(=O)c2c1-c1ccccc1 the results were Casp6 inh 0.3, RAD52 inh -26.9, NSD2 HMT inh 0.0, Ecoli rRNA inh -28.9* and MLL AF4-AF9 inh -1.5.
For CCn1c(NCCO)nc2c(c1=O)C(C)(CC)Cc1ccccc1-2 (centres undefined) the results were Casp6 inh 4.1, RAD52 inh -18.3, NSD2 HMT inh 32.3, Ecoli rRNA inh -28.2* and MLL AF4-AF9 inh -1.2.
NNC(=O)c1ccc(COc2cccc3ccccc23)o1 was read as Casp6 inh -5.1, RAD52 inh -11.3, NSD2 HMT inh -0.4 and MLL AF4-AF9 inh -5.7.
Screening Cc1ccc(C(=O)Nc2scc(-c3ccccc3)c2C(=O)O)o1 returned Casp6 inh 5.0, RAD52 inh -2.4, Ecoli rRNA inh -34.2* and MLL AF4-AF9 inh -3.0.
`COc1ccc(NC(=O)c2cccn(CC=C(C)C)c2=O)cc1` gave Casp6 inh -0.9, RAD52 inh -8.8, NSD2 HMT inh -2.9, Ecoli rRNA inh -26.5* and MLL AF4-AF9 inh 0.3.
For CCSc1nnc(-c2cc(Br)ccc2N=Cc2c(C)[nH]n(-c3ccccc3)c2=O)c(=O)[nH]1 the results were Casp6 inh -2.2, RAD52 inh -69.4, NSD2 HMT inh 4.5, Ecoli rRNA inh -1.3 and MLL AF4-AF9 inh 0.8.
For Cc1ccc(-c2csc(=Nc3cccnc3)n2CCCn2ccnc2)cc1C the results were Casp6 inh -3.3, RAD52 inh -16.6, NSD2 HMT inh 16.5, Ecoli rRNA inh -48.0 and MLL AF4-AF9 inh 36.6*.
Cc1noc(C)c1NC(=O)Nc1ccc2c(c1)C(=O)N([C@H](C)CO)C[C@@H](C)[C@H](CN(C)C(=O)Nc1ccc(F)cc1)O2 was read as Casp6 inh 1.0, RAD52 inh 2.7, Ecoli rRNA inh 0.6 and MLL AF4-AF9 inh 10.6.
`O=C(CCl)N(c1ccc(Cl)cc1)c1c[nH]c2ccccc12` gave Casp6 inh 8.4, RAD52 inh -20.5, NSD2 HMT inh 1.6 and Ecoli rRNA inh -22.6*.
COc1cccc(C2=NCCc3cc4c(cc32)OCO4)c1OC was read as NSD2 HMT inh -1.2.
`CC(=O)Nc1cc(-c2ccc(N3CCN(C)CC3)cc2)cn2c(-c3ccc(F)c(Cl)c3)cnc12` gave Casp6 inh -34.3, RAD52 inh 32.6, NSD2 HMT inh 0.6, Ecoli rRNA inh -26.8 and MLL AF4-AF9 inh 26.6*.
O=C(O)c1ccc2c(c1)C1C=CCC1C(c1cc3c(cc1Br)OCO3)N2 (centres undefined) was read as Casp6 inh 16.2, RAD52 inh -7.1, NSD2 HMT inh 8.8, Ecoli rRNA inh -47.7 and MLL AF4-AF9 inh -0.4.
For CC(C)OP(=O)(c1ccc(N(C)C)cc1)C(Nc1ccccc1)c1ccccc1 (centres undefined) the results were Casp6 inh 5.0, RAD52 inh -10.1, NSD2 HMT inh 2.8, Ecoli rRNA inh -27.4* and MLL AF4-AF9 inh 8.1.
For FC(F)(F)c1ccc(-c2nc3ccccc3s2)cc1 the results were Casp6 inh -2.6, RAD52 inh -1.2, Ecoli rRNA inh -0.2 and MLL AF4-AF9 inh 1.6.
CCCN1C[C@@H](C)[C@@H](OC)CN(C)C(=O)c2ccc(NC(=O)c3ccccc3F)cc2OC[C@@H]1C was read as RAD52 inh -3.1, Ecoli rRNA inh 3.8 and MLL AF4-AF9 inh -1.4.
`COc1cccc(/C=N/NC(=S)NCCc2ccccc2)c1` gave Casp6 inh 35.1*, RAD52 inh -7.7, NSD2 HMT inh -1.2, Ecoli rRNA inh -10.4 and MLL AF4-AF9 inh -1.5.
`CCOc1ccccc1C(=O)OCC(=O)NCCc1ccc(OC)cc1` gave Casp6 inh 1.8, RAD52 inh 1.4, NSD2 HMT inh -9.3, Ecoli rRNA inh -21.9* and MLL AF4-AF9 inh 0.1.
`COc1ccc(OC)c(NC(=O)CN=[N+]=[N-])c1` gave Casp6 inh -1.5, RAD52 inh 11.8 and MLL AF4-AF9 inh -1.4.
Screening C[C@H](CO)N1C[C@H](C)[C@@H](CN(C)S(=O)(=O)c2ccc(Cl)cc2)Oc2c(NS(=O)(=O)c3ccccc3)cccc2C1=O returned Casp6 inh 0.6, RAD52 inh 11.5, Ecoli rRNA inh -1.0 and MLL AF4-AF9 inh -25.3.
Screening CCSc1nnc(NC(=O)CSc2sc3c(O)cc(=O)[nH]c3c2C#N)s1 returned Casp6 inh 44.1*, RAD52 inh -94.9, NSD2 HMT inh 33.4, Ecoli rRNA inh 2.1 and MLL AF4-AF9 inh -0.8.
Screening O=C(O)C1Nc2c(O)cc(Cl)c([N+](=O)[O-])c2C2C=CCC12 (centres undefined) returned Casp6 inh 98.5*, RAD52 inh 3.0, Ecoli rRNA inh -15.2 and MLL AF4-AF9 inh 17.6.
For CC(=O)Nc1cccc(OCCCOc2ccc([N+](=O)[O-])cc2)c1 the results were Casp6 inh -4.2, RAD52 inh -0.3, NSD2 HMT inh -0.6, Ecoli rRNA inh 2.6 and MLL AF4-AF9 inh 0.0.
CCC(=O)N1CC2(C1)[C@H](c1ccccc1)[C@H](CO)N2C(=O)c1cccnc1 was read as Casp6 inh 0.3, RAD52 inh -15.2, Ecoli rRNA inh 2.5 and MLL AF4-AF9 inh -1.1.
For C[C@H]1CN([C@@H](C)CO)C(=O)c2cc(C#Cc3cccnc3)cnc2O[C@H]1CN(C)C(=O)CN(C)C the results were Casp6 inh -1.3, RAD52 inh -1.3, Ecoli rRNA inh 6.4 and MLL AF4-AF9 inh -4.2.
For N#Cc1cccc(C#N)c1Oc1ccc(S(=O)(=O)Nc2ccc(Cl)cc2)cc1 the results were Casp6 inh 5.7, RAD52 inh -14.0, NSD2 HMT inh 2.2, Ecoli rRNA inh -38.2* and MLL AF4-AF9 inh -1.8.
